Source: PubChem
A selection: hits, their analogues and other compounds. The true share with any hit is near 2.2%.
APP 5UTR inh: APP translation inhibition. SH-SY5Y APP 5'UTR-luciferase reporter, luminescence. inhibition, % at 2 µM. 190,000 tested, 0.82% active. AID 1285;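 active = inhibition above a set limit, derived from the sample mean plus 3 SD, cut at about 45% in these data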
BaF3 parental: parental Ba/F3 viability inhibition as JAK2V617F counter-screen; CellTiter-Glo ATP luminescence; inhibition, % at 5.6 µM; 220,000 tested, 1.1% active; AID 1486;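 active = inhibition above a per-campaign cutoff, the mean inhibition of all tested compounds plus 3 SD, cut at about 27% in these data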;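 also: 0% = DMSO wells and 100% = JAK Inhibitor I control wells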
KLF5 inhibitor: suppresses KLF5 promoter-driven expression; DLD-1 KLF5 promoter-luciferase reporter, luminescence; inhibition, % at 5 µM; 290,000 tested, 0.23% active;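 active = inhibition above a per-plate limit of that plate's mean compound inhibition plus 3 SD, cut at about 60% in these data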;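 also: 0% = DMSO wells and 100% = LY294002 at 200 µM; higher means less KLF5 promoter-driven luciferase light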
Ba/F3 V617F tox: loss of viability in JAK2V617F-driven Ba/F3 cells; Ba/F3 EpoR-JAK2V617F viability, ATP luminescence; inhibition, % at 5.6 µM; 220,000 tested, 1.1% active; AID 1446;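 active = inhibition above the campaign mean plus 3 SD over all tested compounds, cut at about 24% in these data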;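 also: cytokine-independent growth of Ba/F3 cells driven by EpoR plus mutant JAK2; 0% = DMSO-treated cells and 100% = JAK inhibitor I control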
aSyn 5UTR inh: MLPCN primary screen, SNCA 5' untranslated region | 300,000 tested, 0.82% active | inhibition, % (tested at 7.5 µM) | alpha-synuclein 5'UTR reporter, inhibitor activity; in the data active = inhibition above about 60%;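 also: H4 neuroglioblastoma cells stably carrying SNCA 5'UTR luciferase fusion; 0% = DMSO wells and 100% = positive control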
IEC-6 tox-1: counter-screen for KLF5 inhibitors: cytotoxicity in IEC-6 cells; 290,000 tested, 0.78% active; inhibition, % at 5 µM; IEC-6 cytotoxicity, luminescence viability;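 also: 0% = plate median of test compound wells and 100% = cytotoxic reference compound wells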
KLF5 confirm: KLF5 inhibition, confirmation assay | shares compounds with KLF5 inhibitor | DLD-1 KLF5 promoter firefly luciferase reporter, luminescence | inhibition, % at 4 µM | 610 tested, 79% active | AID 1834;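 active = inhibition above a set limit taken from the earlier primary screen, cut at about 63% in these data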;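 also: 0% = DMSO wells and 100% = LY294002 at 200 µM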
IEC-6 tox-2: counter-screen for KLF5 inhibitors: cytotoxicity in rat IEC-6 cells. inhibition, % at 4 µM. 610 tested, 56% active. shares compounds with KLF5 inhibitor. IEC-6 rat intestinal cells, viability luminescence; in the data active = inhibition above about 23%;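 also: cells exposed to compounds for 48 hours before viability read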
IEC-6 tox confirm: confirmation of cytotoxic compounds in rat IEC-6 intestinal epithelial cells. shares compounds with IEC-6 tox-1. IEC-6 rat intestinal epithelial viability, luminescence. inhibition, % at 5 µM. 1,900 tested, 63% active. AID 1907;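 also: 0% = vehicle and 100% = reference cytotoxic drug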
Starred values were filed as active, the others as inactive; i = inactive; . = not tested or not shown. Rule as the data show it, unless noted: active = inhibition above about 22%; inactive = the rest.

SMILES	APP 5UTR inh	BaF3 parental	KLF5 inhibitor	Ba/F3 V617F tox	aSyn 5UTR inh	IEC-6 tox-1	KLF5 confirm	IEC-6 tox-2	IEC-6 tox confirm
C=CCn1c(SCC(=O)c2cccs2)nc2sc(C)c(C)c2c1=O	11.4	7.5	-12.3	5.9	39.9	68.0*	.	.	46.4*
O=C(Nc1ncc([N+](=O)[O-])s1)c1ccccc1Br	.	.	-88.5	.	-126.3	-1.0	.	.	.
COc1ccc2c(c1)NC(C)(C)C=C2C	0.0	19.1	-22.5	13.9	-1.9	-4.0	.	.	.
CCCCn1c(N)c(N(CCOC)C(=O)C2CCN(c3ncnc4sc(C)c(C)c34)CC2)c(=O)[nH]c1=O	.	.	.	.	-5.0	.	.	.	.
CCN(CC)c1ccc(/C=N/N=C(N)N)c(O)c1	92.2*	75.3*	74.7*	78.3*	86.9*	68.9*	77.3*	66.6*	56.9*
O=C(NCC1CCCO1)c1cncc(Br)c1 (stereo unspecified)	-14.4	1.1	-29.3	-2.9	14.7	-0.3	.	.	.
Cc1ccc(CS(=O)(=O)CC(C)(O)c2ccc(Cl)cc2)cc1 (stereo unspecified)	.	.	-14.6	.	20.8	0.2	.	.	.
CC(C)(C)c1ccc(/C=N/N2CCN(c3ccccn3)CC2)cc1	.	6.1	-12.8	-3.1	-58.0	-1.2	.	.	.
COc1cccc(Cn2c(NCc3cccnc3)nc3c2c(=O)n(C)c(=O)n3C)c1	32.8	90.0*	83.9*	90.7*	71.3*	87.7*	96.7*	69.7*	81.0*
O=C(N/N=C(\c1ccccc1)c1cccnc1)c1cccc(F)c1	.	.	67.7*	.	80.4*	99.7*	84.4*	75.2*	79.5*
CCCSc1ccc2nc(NC(=O)OC)[nH]c2c1	92.2*	75.8*	76.3*	78.0*	18.3	80.3*	47.8	60.9*	55.7*
CCOC(=O)N1CCC(NC(=O)c2ccc3c(c2)N=C(C)c2c(C)ccc(C)c2S3)CC1	.	.	70.7*	.	36.7	87.4*	86.9*	60.9*	67.5*
COc1ccc(C2CC2C(C)=O)cc1 (stereo unspecified)	9.3	6.3	-6.6	1.1	4.7	-4.5	.	.	.
Cc1ccc(Cn2c(/C=C/c3ccco3)nc3ccccc32)cc1	-36.8	13.5	-17.1	4.0	1.2	-3.5	.	.	.
CCS(=O)(=O)N1CCC(c2nc3ccccc3[nH]2)CC1	.	.	-13.4	.	-23.3	9.0	.	.	.
COc1ccc(NC(=O)[C@@H](NC(=O)c2ccccc2F)C(C)C)cc1S(=O)(=O)N1CCOCC1	7.2	6.4	-26.9	1.1	26.3	-5.3	.	.	.
CCOc1ccc2[nH]c(C(=O)N/N=C/c3ccc(OC)cc3)cc2c1	.	.	65.9*	.	75.9*	84.4*	73.3*	58.4*	58.0*
O=C(Cc1ccc(N2CCNC2=O)cc1)N1CCCC(Nc2cccc(F)c2)C1 (stereo unspecified)	.	.	69.9*	.	63.8*	71.2*	71.2*	47.3*	56.2*
COc1c(Cl)cnn(-c2ccccc2)c1=O	10.5	2.3	-23.6	-1.4	3.5	-2.4	.	.	.
COC(=O)C1CC23C=CCN4CCC5(c6ccccc6NC15C2C)C43 (stereo unspecified)	.	.	61.9*	.	93.8*	87.6*	78.6*	59.2*	59.2*
CC(C)(C)c1csc(NC(=O)Cc2ccc(S(=O)(=O)N3CCOCC3)s2)n1	.	.	.	.	-5.0	.	.	.	.
COC(=O)c1ccc(C(=O)NC2CCCc3c2cnn3-c2ccc(C)c(C)c2)cc1 (stereo unspecified)	.	.	68.1*	.	104.5*	76.1*	75.9*	55.5*	57.5*
Cc1ccc(-c2nc3ncccc3o2)cc1NC(=O)c1ccc([N+](=O)[O-])o1	.	.	-6.9	.	i	98.0*	.	.	20.3
CCOc1ccc(NC(=O)Nc2cc(OCC(F)(F)F)cc(OCC(F)(F)F)c2)cc1	-15.4	3.5	-11.2	-1.4	0.5	-7.4	.	.	.
CC1=C(n2nnc([N+](=O)[O-])n2)C(c2cccnc2)C(C#N)=C(N)O1 (stereo unspecified)	-0.1	-1.8	-6.1	2.0	9.7	1.2	.	.	.
SMILES	APP 5UTR inh	BaF3 parental	KLF5 inhibitor	Ba/F3 V617F tox	aSyn 5UTR inh	IEC-6 tox-1	KLF5 confirm	IEC-6 tox-2	IEC-6 tox confirm
CCCCS(=O)(=O)/C=C\C=C/S(=O)(=O)CCCC	97.7*	104.9*	103.2*	100.7*	-8.6	101.9*	91.8*	100.5*	40.5*
O=C(Nc1cccc(C(=O)Nc2ccc(Cl)cn2)c1)c1ccccc1	.	.	-29.5	.	-32.3	8.3	.	.	.
COc1cccc(/C=N/NC(=O)CNC(=O)c2ccc3c(c2)OCCO3)c1O	4.9	5.6	-0.5	-2.3	26.5	-5.1	.	.	.
O=C(c1cc(-c2ccncc2)nc2c(Cl)cccc12)N1CCN(c2ccccc2F)CC1	.	.	65.8*	.	99.1*	66.6*	64.7*	46.9*	54.4*
O=C(Sc1cccc2cccnc12)c1ccccc1Br	.	.	62.2*	.	-241.6	102.0*	16.9	100.0*	98.8*
CCOc1ccc(CCNC(=O)Cn2cccc2C(=O)c2ccccc2)cc1OCC	18.9	1.8	8.4	0.9	7.0	-0.6	.	.	.
O=C(CCc1nnc(CCCc2ccccc2)o1)NCCN1CCOC1=O	13.7	3.9	-21.0	-0.2	-4.3	-3.3	.	.	.
O=C(CNC(=O)c1ccco1)N=Nc1c(O)n(CCc2ccccc2)c2ccccc12	.	67.8*	71.1*	73.9*	48.4	85.2*	83.1*	71.5*	67.4*
Cc1cc(/C=N/NC(N)=S)c(C)n1-c1ccc(Br)cc1	-21.6	13.8	5.2	10.2	5.6	6.4	.	.	.
CCOc1ccccc1NS(=O)(=O)c1ccc(-c2cnc(C3CC3)o2)cc1	.	.	77.5*	.	20.3	90.2*	82.7*	64.0*	58.6*
O=C(Cc1ccc(N2CCNC2=O)cc1)N1CCCC(Nc2ccc(F)c(F)c2)C1 (stereo unspecified)	.	.	67.1*	.	13.2	48.5*	69.3*	61.6*	35.4*
CCOc1ccc(/C=N/Nc2ccc(Cl)nn2)c(O)c1	.	.	81.9*	.	33.8	93.7*	31.2	-1.6	4.6
COc1cc(NC(=O)c2n[nH]c(=O)c3ccccc23)cc(OC)c1	.	-10.7	-5.0	-0.7	1.7	2.8	.	.	.
COc1ccc(-n2nc([N+](=O)[O-])c(=NCCCN3CCCC3=O)n2O)cc1	-9.4	2.3	-5.9	-3.2	-21.5	-5.0	.	.	.
Cc1nnc(N/N=C/c2ccccc2O)n1N	13.8	-0.4	-4.1	4.3	-41.9	101.6*	.	.	4.0
O=c1cc(CSc2ccc(Cl)cc2)nc(-c2ccccn2)[nH]1	.	.	54.7	.	24.5	86.7*	.	.	55.1*
CC(C)CN(C(=O)CN1CCc2ccccc21)c1c(N)n(CC(C)C)c(=O)[nH]c1=O	-5.6	6.2	-17.6	0.0	-11.2	-4.5	.	.	.
